Results on 40 compounds are retold here after PubChem BioAssay (Tox21).

A number with no mark means an inactive call. The source made the active and inactive calls. Calls follow the shape of the dose curve; as a rule, active = well fitted inhibition curve with a large enough effect in the repeat runs (not every such curve was filed as active); inconclusive = weak or mixed curves; inactive = flat fitted curve, though single readings scatter.
% is scaled to controls: 0 for no effect and ±100 for the full control effect.

Thyrotropin-releasing hormone receptor (Homo sapiens), sequence (P34981 whole entry, looked up): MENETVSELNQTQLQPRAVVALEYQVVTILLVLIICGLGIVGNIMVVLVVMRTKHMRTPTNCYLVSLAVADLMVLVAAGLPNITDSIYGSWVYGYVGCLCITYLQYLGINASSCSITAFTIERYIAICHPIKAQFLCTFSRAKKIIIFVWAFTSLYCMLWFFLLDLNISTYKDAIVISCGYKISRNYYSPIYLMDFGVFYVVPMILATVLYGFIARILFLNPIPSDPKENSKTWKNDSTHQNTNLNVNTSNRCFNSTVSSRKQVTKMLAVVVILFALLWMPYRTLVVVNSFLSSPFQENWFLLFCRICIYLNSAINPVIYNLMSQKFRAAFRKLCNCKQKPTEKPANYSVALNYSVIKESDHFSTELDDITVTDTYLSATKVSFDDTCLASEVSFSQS

In the test the target is Thyrotropin-releasing hormone receptor (Homo sapiens) (UniProt P34981). Description: qHTS assay to identify small molecule antagonists of the thyrotropin-releasing hormone receptor (TRHR) signaling pathway (AID 1346877). The settings on record: TRHR-HEK293, TRH-induced calcium fluorescence, antagonist mode; series mostly up to 51.3 µM. From the text:
National Center for Advancing Translational Sciences [NCATS]
NIH Chemical Genomics Center [NCGC]
U.S. Environmental Protection Agency [EPA]
National Institutes of Environmental Health Sciences [NIEHS]
National Toxicology Program [NTP]
U.S. Food and Drug Administration [FDA]
Thyrotropin-releasing hormone (TRH) receptor (TRHR) is a G-protein-coupled receptor which binds the tripeptide thyrotropin releasing hormone. TRHR is found in the brain and, when bound by TRH, acts (through phospholipase C) to increase intracellular inositol trisphosphate. It plays a crucial role in the anterior pituitary where it controls the synthesis and secretion of thyroid stimulating hormone and prolactin. The TRHR-Hek293 assay is a cell-based assay, and it has the potential to screen G protein-coupled receptors. A compound/drug can either activate (agonist) or suppress (antagonist) GPCRs that can be monitored by levels of intracellular calcium. In this assay, the Tox21 10K compound library was screened to identify potential TRHR antagonists.
Tox21 Assay Protocol Summary:
The TRHR-Hek293 cells were dispensed at 1500cells/4uL/well in 1536-well black-clear bottom plates using a Multidrop dispenser. After the assay plates were incubated at a 37 C/5% CO2 incubator for 18 hours, 4 uL of Dye-Loading Solution was added to each well. The plates were incubated at 37 C for 2 hours. For agonist mode, 23 nL of compounds dissolved in DMSO, positive controls or DMSO only was transferred to the assay plate by a pin tool. The fluorescence intensity in the plates was measured using FDSS 7000EX kinetic plate reader for 3 min at 1 sec intervals. For antagonist mode, 23 nL of compounds dissolved in DMSO, positive controls or DMSO only was transferred to the assay plate by a pin tool. After 5 min incubation at room temperature, 1 uL of TRH was added on the top of the cell/compound mixtures to achieve a final agonist concentration of 1 nM. The fluorescence intensity in the plates was measured using FDSS 7000EX kinetic plate reader for 3 min at 1 sec intervals. Each test compound was measured at 15 concentrations and in triplicates.
(qHTS replaces the single test concentration by a dilution series.)
Take `Cc1c(N)cccc1Cl`: the result was inactive. On the same count and under the same terms, under `CC(CO)(CO)CO` stands “inactive”. On the same count and under the same terms, under `c1ccc(-c2nn[nH]n2)cc1` stands “inactive”; under `COC(=O)c1cc(Cl)cc(Cl)c1`, “inactive”; under `CCCCC1CCC(O)CC1` (stereo not given), “inactive”.

For the compound `O=C(O)CSCC(=O)NC1CCSC1=O` (stereo not given), the result was inactive. On the same count and under the same terms, under `Nc1nnnn1-c1ccccc1` stands “inactive”; under `CC(=O)OC(C)=O`, “inactive”; under `CCCCCCCCCOC(=O)c1ccccc1C(=O)OCCCCCCCCC`, “inactive”. Same read-out and setting: the same measure for `CN(C)CCCCl`: “inactive”; for `Cc1cccc(Cl)c1`: “inactive”; for `OC[C@@H](O)C(O)[C@@H](O)CO` (stereo not given in full): “inactive”. Turning to `CC(C)C1OCCN1CCOC(=O)NCCCCCCNC(=O)OCCN1CCOC1C(C)C` (stereo not given), the outcome was inactive. In the case of `CCn1cc(C(=O)O)c(=O)c2cnc(N3CCCC3)nc21`, the activity, negative = inhibition is 1.25% [at 4.65 µM]. Turning to `OC1OCCOC1O` (stereo not given), the result was inactive. Still for that read-out and setting: under `CCOc1cccc(N)c1` stands “inactive”; under `Cc1ccccc1C(N)=O`, “inactive”. Same read-out and setting: the same measure for `CC(C)[C@H]1CC[C@H](C)C[C@@H]1O`: “inactive”; for `N#Cc1cscn1`: “inactive”.

On to `C[C@H]1[C@@H](c2ccccc2)NC(=O)N1C`, for which the result was inactive. On the same count and under the same terms, the same measure for `CC(=O)OC1CCCCC1C(C)(C)C` (stereo not given): “inactive”; for `ONc1ccccc1`: “inactive”. Consider `CCCCCCCCCOC(=O)CCCCC(=O)OCCCCCCC`, for which the outcome was inactive. On the same count and under the same terms, the same measure for `CC1=C(C(=O)O)N2C(=O)[C@@H](NC(=O)[C@H](N)c3ccccc3)[C@H]2SC1`: “inactive”; for `CN(C)CCOC(=O)C(c1ccccc1)C1(O)CCCC1` (stereo not given): “inactive”; for `O=C(CN1CCNCC1)NC1CCCCC1`: “inactive”.

`O=C=NCC1CCCC(CN=C=O)C1` (stereo not given): the outcome was inactive.

For `C=Cc1ccc(C(C)(C)C)cc1`, the result was inactive. Same read-out and setting: under `N#CCC(=O)NN` stands “inactive”; under `CCCCSCCCC`, “inactive”. On to `CCC(=O)Oc1ccc2c(c1)CC[C@@H]1[C@@H]2CC[C@@]2(C)[C@H]1C[C@@H](OC(=O)CC)[C@@H]2OC(=O)CC`, for which the outcome was inactive. Same read-out and setting: under `CCC(C)C(=O)OCCc1ccccc1` (stereo not given) stands “inactive”; under `C=CCSSCCC`, “inactive”; under `C=CCCCCCCCCC(=O)OCCCC`, “inactive”. With `C[C@@H](O)C(=O)O`, the result was inactive. Consider `CC(=O)C(C)O` (stereo not given), for which the result was inactive. Turning to `CC(C)CO`, the outcome was inactive.

For `CCO`, the outcome was inactive. Take `CC(=O)O[C@H]1C[C@@H]2CC[C@@]1(C)C2(C)C`: the result was inactive. For the compound `CC(C)COC(=O)c1ccccc1`, the result was inactive.
